# In PubChem BioAssay AID504809 (National Center for Advancing Translational Sciences (NCATS), 2011):
# Records with an inconclusive call do not appear. A number with no mark means an inactive call. Active and inactive are the calls of the source. The call rests on the fitted dose curve; in most records, active means well fitted curve in the direction sought with a large enough effect; inconclusive means small, poorly fitted or top-dose-only effect, or another doubt; inactive means no such curve, though single readings can be large or run the other way.
# Assay: Followup screen for small molecules that induce DNA re-replication in MCF 10A normal breast cells
# Details: MCF 10A DNA re-replication, Hoechst nuclear intensity, 48 h; series mostly up to 46.1 µM; re-replication activation: at the top concentration
# Text: NIH Molecular Libraries Probe Production Network [MLPCN] NIH Chemical Genomics Center [NCGC] MLPCN Grant: Fast Track K99 CA136555 Assay Provider: Melvin DePamphilis, NICHD, NIH Assay Overview Eukaryotic cells normally restrict genome duplication to once per cell division. When this process is aberrant, DNA re-replication occurs when cells reinitiate DNA replication before the first round of replication is complete. DNA re-replication induces the DNA damage response, arrests cell proliferation, and triggers apoptosis. The cell cycle components cyclin A, Cdt-1, Cdc6 and geminin are critical regulators of this process and their misregulation results in DNA re-replication in normal and cancer cells. To identify compounds that induce re-replication in normal cells, an image-based assay was used to measure DNA content of nuclei, as detected by the fluorescent DNA binding dye, Hoechst. Cell nuclei were imaged by a fluorescence scanning plate imager and compounds that induce DNA re-replication were identified by the increase of nuclei with elevated fluorescence intensity.
# Assay Protocol Summary For screening, 250 cells in 5 uL/well were dispensed into black clear 1536-well plates (Aurora) using a solenoid-based dispenser. Following transfer of 23 nL compound or DMSO vehicle by a pin tool, the plates were incubated 48 hr at 37 C and 5% CO2. After addition of 1 uL/well Hoescht stain, the plates were incubated 40 min at 37 C, 5% CO2 and total intensity of fluorescent objects (nuclei) were enumerated by an Acumen Explorer Ex3 (TTP LabTech) fluorescence scanning plate imager (405 nm excitation, 500-530 nm emission). Keywords: NIH Roadmap, MLPCN, MLI, MLSMR, qHTS, NCGC, DNA replication, cancer
Compound,Potency,re-replication activation [%]
COc1cc([C@@H]2c3cc4c(cc3[C@H](O)[C@@H]3COC(=O)[C@H]23)OCO4)cc(OC)c1OC,26.8 nM (active),–
CC(C)NP(=O)(NC(C)C)OP(=O)(NC(C)C)NC(C)C,–,-3.1
NCC#Cc1ccccc1,–,14.6
